Screening results deposited in PubChem by National Center for Advancing Translational Sciences (NCATS).
The sample as a whole holds a higher share of hits than the screen did.
TbPYK inhibitor: qHTS of Trypanosoma Brucei Inhibitors; pyruvate kinase (Trypanosoma brucei), Q57TT1; TbPYK enzyme, Kinase-Glo Plus ATP luminescence, 45 min; Potency, µM (series often up to 76.8 µM), without a hit: top-dose activity, negative = inhibition, actives largely listed as inhibitors; actives 0.12% (n = 410,000); further: potency means the concentration at half of the fitted maximal effect; on the % scale 0 is the no-effect control and ±100 the full control effect; nearly all actives have a fitted effect of over 50% in size
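Enzyme and substrate buffer are dispensed first and compound is pin-transferred. ADP at 130 uM final then starts the reaction, which runs 45 min at room temperature. Detection reagent is added for 10 min before luminescence is imaged.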
LmPK inh: qHTS Assay for Inhibitors of Leishmania Mexicana Pyruvate Kinase (LmPK); purified LmPK, Kinase-Glo ATP luminescence, 1 h; Potency, µM (titrated, usually from 57.5 µM), for inactives: at the top dose activity change, negative = inhibition, actives largely listed as inhibitors; actives 0.37% (n = 290,000); further: potency means the concentration at half of the fitted maximal effect; on the % scale 0 is the no-effect control and ±100 the full control effect
Target sequence (Q27686 whole entry, looked up): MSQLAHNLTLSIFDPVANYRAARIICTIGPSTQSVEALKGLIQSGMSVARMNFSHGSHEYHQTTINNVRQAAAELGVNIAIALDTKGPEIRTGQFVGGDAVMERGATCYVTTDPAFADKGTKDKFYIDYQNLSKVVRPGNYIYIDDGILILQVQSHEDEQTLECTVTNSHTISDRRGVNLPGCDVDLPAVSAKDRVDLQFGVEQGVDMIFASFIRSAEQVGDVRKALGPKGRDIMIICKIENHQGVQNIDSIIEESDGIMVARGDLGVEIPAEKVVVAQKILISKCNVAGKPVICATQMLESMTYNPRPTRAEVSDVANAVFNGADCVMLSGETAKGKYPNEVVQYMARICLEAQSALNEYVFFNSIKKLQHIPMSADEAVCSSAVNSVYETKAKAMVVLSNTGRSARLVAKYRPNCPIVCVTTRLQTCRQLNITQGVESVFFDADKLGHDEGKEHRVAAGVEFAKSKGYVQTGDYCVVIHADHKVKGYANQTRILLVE
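Purified LmPK (0.1 nM) with 0.5 mM PEP and 0.1 mM ADP in imidazole buffer pH 7.2 with MgCl2/KCl, 1 h at room temperature. ATP formed was read by luciferase luminescence and normalized to no-enzyme and uninhibited controls.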
CHX counter: Cycloheximide Counterscreen for Small Molecule Inhibitors of Shiga Toxin | cell reporter, cycloheximide protein synthesis inhibition counterscreen | max response, % | actives 12% (n = 300,000); in the data active means max response mostly above about 13%, no sharp cut-off; inactive means mostly below about 14%; further: read at 38.3 µM for the half of the compounds with a filed dose; 0% is about no effect
RE007 growth inh: qHTS Assay for Inhibitors of the HIV-1 protein Vpr. AID 651644, 2012. actives 0.21% (n = 360,000). S. pombe RE007 Vpr strain, BacTiter-Glo ATP luminescence, 24 h. Potency, µM (titrated, usually from 92.2 µM), for inactives: at the highest dose activity change, negative = less growth, hits mostly inhibitors; active means well fitted falling curve with a large enough effect; inconclusive means small, poorly fitted or top-dose-only effect; inactive means no such curve, though single readings can be large or run the other way; further: potency means the concentration at half of the fitted maximal effect; on the % scale 0 is the no-effect control and ±100 the full control effect; nearly all actives have a fitted effect of over 50% in size
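Fission yeast RE007 carrying one integrated HIV-1 vpr copy, seeded at OD 0.01 in PMG+AL medium with 23 nL pinned compound. Grown 24 h at 30 degrees; viability read by BacTiter-Glo luminescence after 5 min.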
Giardia FBPA inh-1: qHTS Assay for Inhibitors of Fructose-1,6-bisphosphate Aldolase from Giardia Lamblia; A8B2U2; purified Giardia FBPA; Potency, µM (series often up to 59.6 µM), for the others: top-dose activity, negative = inhibition, most hits filed as inhibitors; actives 0.71% (n = 290,000); AID 2451, 2010; further: potency means the concentration at half of the fitted maximal effect; on the % scale 0 is the no-effect control and ±100 the full control effect; nearly all actives have a fitted effect of over 55% in size
Target sequence (A8B2U2 whole entry, looked up): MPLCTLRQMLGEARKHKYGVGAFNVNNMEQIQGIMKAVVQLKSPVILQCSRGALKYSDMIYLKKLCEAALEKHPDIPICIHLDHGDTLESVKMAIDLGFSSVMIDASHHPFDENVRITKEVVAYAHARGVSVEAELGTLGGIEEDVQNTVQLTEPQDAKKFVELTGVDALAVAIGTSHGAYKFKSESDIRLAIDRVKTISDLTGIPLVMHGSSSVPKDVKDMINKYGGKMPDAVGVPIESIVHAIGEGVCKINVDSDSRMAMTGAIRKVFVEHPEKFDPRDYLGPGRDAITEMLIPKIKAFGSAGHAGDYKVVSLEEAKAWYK
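40 nM FBPA preincubated 10 min at RT with compound (up to 57.5 uM final), then substrate plus GAPDH/TPI/NAD/arsenate coupling and diaphorase/resazurin added. Fluorescence read after 20 min at RT, 525/598 nm.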
Shiga toxin inh: A qHTS for Small Molecule Inhibitors of Shiga Toxin; actives 9.2% (n = 290,000); inhibition, % at 38.7 µM; Vero cells, Shiga toxin protein synthesis inhibition reporter; in the data active means inhibition mostly above about 28%, no sharp cut-off; inactive means mostly below about 43%; further: 0% is about no effect
Giardia growth: qHTS Assay for Inhibitors of Fructose-1,6-bisphosphate Aldolase from Giardia Lamblia: Giardia lamblia growth inhibition. Potency, µM (series often up to 57.5 µM), for inactives: at the top dose activity change, negative = inhibition, most hits filed as inhibitors. Giardia lamblia trophozoite growth inhibition. actives 5% (n = 1,500). shares compounds with Giardia FBPA inh-1;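 further: potency means the concentration at half of the fitted maximal effect; trophozoites exposed to compound for 48 h at 37 °C; on the % scale 0 is the no-effect control and ±100 the full control effect; nearly all actives have a fitted effect of over 70% in size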
Mammalian tox: qHTS Assay for Inhibitors of Fructose-1,6-bisphosphate Aldolase from Giardia Lamblia: Mammalian cellular toxicity. shares compounds with Giardia FBPA inh-1. actives 4% (n = 1,500). Potency, µM (series often up to 57.5 µM), without a hit: at the top dose viability change, negative = toxicity, most hits filed as inhibitors. mammalian cell viability counter-screen, qHTS;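 further: Chinese hamster ovary cells used as mammalian cytotoxicity surrogate; viability measured as cellular ATP by luminescence; potency means the concentration at half of the fitted maximal effect; compound exposure lasted 48 h before reading; on the % scale 0 is the no-effect control and ±100 the full control effect; nearly all actives have a fitted effect of over 60% in size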
Giardia FBPA inh-2: qHTS Assay for Inhibitors of Fructose-1,6-bisphosphate Aldolase from Giardia Lamblia: Primary screen confirmation; actives 5% (n = 1,500); purified Giardia aldolase enzyme activity, qHTS; shares compounds with Giardia FBPA inh-1; Potency, µM (doses to about 57.5 µM), without a hit: at the top dose activity change, negative = inhibition, hits mostly inhibitors; further: potency means the concentration at half of the fitted maximal effect; on the % scale 0 is the no-effect control and ±100 the full control effect; nearly all actives have a fitted effect of over 45% in size
Rabbit aldolase: qHTS Assay for Inhibitors of Fructose-1,6-bisphosphate Aldolase from Giardia Lamblia: Rabbit FBPA Selectivity. Rabbit muscle FBPA enzyme inhibition, selectivity counter-screen. shares compounds with Giardia FBPA inh-1. actives 4% (n = 1,500). Potency, µM (doses to about 57.5 µM), for the others: top-dose activity, negative = inhibition, actives largely listed as inhibitors. AID 2794, 2010; further: potency means the concentration at half of the fitted maximal effect; on the % scale 0 is the no-effect control and ±100 the full control effect; nearly all actives have a fitted effect of over 60% in size
GAPDH counter: qHTS Assay for Inhibitors of Fructose-1,6-bisphosphate Aldolase from Giardia Lamblia: Coupling assay counterscreen confirmation | shares compounds with Giardia FBPA inh-1 | GAPDH coupling enzyme counterscreen, biochemical, qHTS | Potency, µM (doses to about 57.5 µM), without a hit: at the top dose activity change, negative = inhibition, actives largely listed as inhibitors | actives 6% (n = 1,500) | AID 2795, 2010; further: potency means the concentration at half of the fitted maximal effect; on the % scale 0 is the no-effect control and ±100 the full control effect; nearly all actives have a fitted effect of over 55% in size
* marks the source's active call; other numbers are inactive results; ? = inconclusive; . = not tested or not shown; [ ] = another dose, or the depositor's remark. Unless noted, the call rests on the fitted dose curve; in most records, active means well fitted curve in the direction sought with a large enough effect; inconclusive means small, poorly fitted or top-dose-only effect, or another doubt; inactive means no such curve, though single readings can be large; an effect the other way counts as inactive or inconclusive.

SMILES | TbPYK inhibitor | LmPK inh | CHX counter | RE007 growth inh | Giardia FBPA inh-1 | Shiga toxin inh | Giardia growth | Mammalian tox | Giardia FBPA inh-2 | Rabbit aldolase | GAPDH counter
CNCCCNC(=O)c1ccc(/C=N/O)nc1 | -11% | 2% | 1 | 7% | 16µM* | -7 | 60% | -6% | 1% | 8% | 4%
CCOc1cc(C=O)cc(N=Nc2cccc([N+](=O)[O-])c2)c1O | -4% | -6% | 1 | -19% | 13µM* | -6 | ? | 1% | -19% | -11% | -1%
Cc1ccc(NC(=O)c2sc(=S)n(-c3cc(C)ccc3F)c2N)cc1 | -26% | 4% | 43 | -15% | 18µM* | 5 | 14% | -8% | -25% | ? | -21%
NC(=S)Nc1nc2ccccc2s1 | -7% | 1% | 38* | -29% | 5.6µM* | 64* | -6%[38.3 µM] | ? | 6% | 10% | -13%
O=C(C1CCCN(Cc2ccccc2F)C1)N1CCCCC1 (stereo unspecified) | 24% | -3% | -5 | -13% | 13µM* | -8 | -3%[10.4 µM] | -6% | 4% | 12% | 12%
CN1/C(=C\C(=O)C[n+]2ccc3ccccc3c2)C(C)(C)c2ccccc21 | -1% | -4% | -3 | ? | -2% | -25 | . | . | . | . | .
Cc1cc(=O)[nH]c(N/N=C/c2c(C)nn(-c3ccccc3)c2C)n1 | 3% | 1% | 3 | 8% | -4% | 9 | . | . | . | . | .
c1cncc(CN=C2Nc3ccccc3CS2)c1 | -1% | 14% | 16 | 1% | 3% | 51 | . | . | . | . | .
CCOc1ccc(CCNS(=O)(=O)c2ccc3c(c2)N(C(C)=O)CCO3)cc1OCC | 1% | -1% | -8 | 0% | -6% | -7 | . | . | . | . | .
CCc1nnc(SCc2ccc([N+](=O)[O-])cc2)nc1CC | 8% | . | . | 5% | . | . | . | . | . | . | .
Cc1ccc(SCCN2CCN(C)CC2)cc1 | 0% | -3% | 1 | 14% | 22µM* | -7 | -8%[10.4 µM] | -5% | 2% | 4% | 8%
COc1ccc(Br)cc1CNc1ccccc1 | -3% | -4% | 1 | 15% | 28µM* | -6 | ? | -2% | -5% | -6% | 0%
CC(=O)/C(=N\Nc1ccc(C)cc1)Sc1nncn1C | ? | -25% | 1 | 6% | 3.5µM* | 6 | -5%[38.3 µM] | -1% | -2% | -2% | -21%
CCN(CC)C(=O)CSc1nc2sc3c(c2c(=O)n1CCCOC)CCC3 | -15% | 6% | -2 | 7% | 8% | . | . | . | . | . | .
Cc1ccc(CNC(=O)CN2C(=O)C3(SCC(=O)N3c3cc(C)cc(C)c3)c3ccccc32)cc1 (stereo unspecified) | 5% | . | . | . | . | . | . | . | . | . | .
CC(C)C(N)c1csc(NC(=O)Nc2ccc(OC(F)(F)F)cc2)n1 (stereo unspecified) | -8% | . | . | 28% | . | . | . | . | . | . | .
CCOC(=O)/C(C#N)=N/Nc1c(C)n(C)n(-c2ccccc2)c1=O | -2% | -2% | -6 | 6% | 16µM* | 15 | -5%[10.4 µM] | -1% | 0% | -4% | -3%
O=C(O)CC1OCC=C2CN3CCC45C6=CC(=O)C(=O)C([N+](=O)[O-])=C6NC4C1C2CC35 (stereo unspecified) | 1% | -12% | -1 | -4% | 1.3µM* | -1 | 13µM* | -11% | 4.5µM* | 8.9µM* | 4µM*
O=C(Nc1cccc(C(=O)N2CCN(c3ccc(Cl)cc3)CC2)c1)c1nsc2ccccc12 | 3% | . | . | . | . | . | . | . | . | . | .
CCCCc1nnc(NC(=O)CSCc2cc(=O)n3cc(C)sc3n2)s1 | 0% | -2% | -2 | -3% | 4µM* | 4 | 7%[38.3 µM] | ? | ? | 19% | -5%
O=C1OCCN/C1=C\C(=O)c1ccccc1 | 3% | 3% | -1 | 11% | -5% | -3 | . | . | . | . | .
CC(=O)c1ccc(NC(=O)Cn2c(-n3nc(C)cc3C)nc(C)c(C)c2=O)cc1 | -8% | . | . | . | . | . | . | . | . | . | .
O=C(CCNC(=O)C1CCN(S(=O)(=O)c2ccc(F)cc2)CC1)Nc1ccccc1 | 5% | 4% | 1 | 6% | . | 13 | . | . | . | . | .
CCOc1ccc(C(=O)C(C)OC(=O)CN2C(=O)NC(C)(C)C2=O)cc1 (stereo unspecified) | -3% | . | . | 22% | . | . | . | . | . | . | .
COC(=O)C1=C(O)/C(=C\c2cc(C)n(-c3ccc(F)cc3)c2C)N=C1C | -4% | 1%[11.5 µM] | 31 | -10% | 16µM* | 75* | 15%[10.4 µM] | -7% | -18% | -25% | -14%
SMILES | TbPYK inhibitor | LmPK inh | CHX counter | RE007 growth inh | Giardia FBPA inh-1 | Shiga toxin inh | Giardia growth | Mammalian tox | Giardia FBPA inh-2 | Rabbit aldolase | GAPDH counter
Cc1cc(C)c(S(=O)(=O)NCC2CCC(C(=O)NCCCN3CCC(C)CC3)CC2)c(C)c1 (stereo unspecified) | -9% | 1% | -1 | 6% | -5% | -8 | . | . | . | . | .
O=C(Nc1nnc(-c2ccncc2)o1)c1cccc(N2C(=O)CCC2=O)c1 | 1% | 3%[11.5 µM] | -1 | 3% | 20µM* | -8 | -7%[10.4 µM] | -15% | 7% | 8% | 9%
COc1cc(Br)c(CNc2cc(C)ccc2C)cc1OC | -6% | -7% | -2 | -15% | 20µM* | -4 | -19% | -3% | -3% | 7% | 6%
Cn1nnnc1SCCCNCc1cc(Br)ccc1OCc1ccccc1F | 1% | . | . | . | . | . | . | . | . | . | .
CON/C=N/C(=S)Nc1ncc(C(F)(F)F)cc1Cl | -24% | 2% | 2 | ? | 6.3µM* | 15 | ? | -2% | 4% | 14% | 3%
O=C(O)COc1ccccc1C(Nc1cccnc1)c1cc(Cl)c2cccnc2c1O (stereo unspecified) | 30% | -2% | -3 | 13% | 18µM* | 18 | 30% | 11% | -16% | -6% | 3%
